Reference: PubChem BioAssay (EPA / NIEHS)
Where “and” joins values, the source holds several entries; their conditions need not be identical. Equal values may be shown once. Results filed as inconclusive are left out. The source holds several records for some structures; these can differ, active in one and inactive in another. Calls of active or inactive are those of the source. The calls were made as follows: active = hit-call score of the fitted dose curve at least 0.9, where 1 is the maximum; inconclusive = response in the unintended direction; inactive = score below 0.9.

Experiments:
[1] = molecular target: rat Monoamine Oxidase, MAO-B, Peripheral (MAOBP), Maob (gene 25750) (UniProt P19643); assay: NVS_ENZ_rMAOBP: NovaScreen (NVS) Enzymatic Assay for rat Monoamine Oxidase, MAO-B, Peripheral (MAOBP) (AID 2283242)
rat Monoamine Oxidase, MAO-B, Peripheral (MAOBP), Maob (gene 25750), sequence (P19643 whole entry, looked up): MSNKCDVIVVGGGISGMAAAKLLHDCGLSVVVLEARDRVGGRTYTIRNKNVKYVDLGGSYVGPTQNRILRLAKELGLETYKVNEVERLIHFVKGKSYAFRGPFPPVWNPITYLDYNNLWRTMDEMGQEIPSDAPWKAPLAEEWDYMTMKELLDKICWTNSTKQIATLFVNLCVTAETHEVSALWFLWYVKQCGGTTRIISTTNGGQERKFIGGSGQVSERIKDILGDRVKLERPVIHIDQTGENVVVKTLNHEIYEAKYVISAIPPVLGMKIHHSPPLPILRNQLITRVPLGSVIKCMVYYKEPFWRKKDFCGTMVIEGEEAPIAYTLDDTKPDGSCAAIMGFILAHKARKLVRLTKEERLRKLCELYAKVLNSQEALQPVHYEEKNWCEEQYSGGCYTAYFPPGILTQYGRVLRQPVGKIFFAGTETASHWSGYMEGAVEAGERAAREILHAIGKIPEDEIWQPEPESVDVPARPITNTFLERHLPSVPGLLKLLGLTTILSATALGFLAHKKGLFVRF

[2] = tested on: rat Monoamine Oxidase, MAO-A, Central (MAOAC), gene 29253; assay: NVS_ENZ_rMAOAC: NovaScreen (NVS) Enzymatic Assay for rat Monoamine Oxidase, MAO-A, Central (MAOAC) (AID 2283243);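 also: potency refers to inhibition seen as signal drop below DMSO baseline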
How it was run: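 Rat brain tissue extract served as the cell-free enzyme source; activity was measured by radiometric scintillation counting 1.5 hours after compound addition. Loss of signal relative to DMSO baseline indicated inhibition; primary screen at 25 uM in duplicate.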

[3] = molecular target: human Serotonin, 5-Hydroxytryptamine Receptor 7 (5HT7), HTR7 (gene 3363) (UniProt P34969); assay: NVS_GPCR_h5HT7: NovaScreen (NVS) G Protein-Coupled Receptor Assay for human Serotonin, 5-Hydroxytryptamine Receptor 7 (5HT7) (AID 2283255);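 also: hits reduce specific radioligand binding relative to DMSO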
human Serotonin, 5-Hydroxytryptamine Receptor 7 (5HT7), HTR7 (gene 3363), sequence (P34969 whole entry, looked up): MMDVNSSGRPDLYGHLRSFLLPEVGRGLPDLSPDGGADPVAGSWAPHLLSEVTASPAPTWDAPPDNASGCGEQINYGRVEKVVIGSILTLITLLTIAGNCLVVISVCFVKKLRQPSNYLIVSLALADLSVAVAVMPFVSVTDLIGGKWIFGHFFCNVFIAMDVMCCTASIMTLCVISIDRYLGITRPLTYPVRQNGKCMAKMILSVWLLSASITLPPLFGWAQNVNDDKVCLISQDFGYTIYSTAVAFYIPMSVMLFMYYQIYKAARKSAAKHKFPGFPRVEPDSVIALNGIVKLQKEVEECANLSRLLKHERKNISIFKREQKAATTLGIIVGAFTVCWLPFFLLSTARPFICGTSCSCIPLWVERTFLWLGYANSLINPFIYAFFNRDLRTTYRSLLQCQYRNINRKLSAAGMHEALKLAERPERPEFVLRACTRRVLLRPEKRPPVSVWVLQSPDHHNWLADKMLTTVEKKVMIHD
How it was run: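 Radioligand displacement on membranes from CHO cells expressing human 5HT7, 1 h incubation, filter-based scintillation counting. Primary screen used a single 25 uM concentration in duplicate; actives were followed up in concentration series.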

[4] = molecular target: human Adrenergic, Beta 1 Receptor (Adrb1), ADRB1 (gene 153) (UniProt P08588); assay: NVS_GPCR_hAdrb1: NovaScreen (NVS) G Protein-Coupled Receptor Assay for human Adrenergic, Beta 1 Receptor (Adrb1) (AID 2283258)
human Adrenergic, Beta 1 Receptor (Adrb1), ADRB1 (gene 153), sequence (P08588 whole entry, looked up): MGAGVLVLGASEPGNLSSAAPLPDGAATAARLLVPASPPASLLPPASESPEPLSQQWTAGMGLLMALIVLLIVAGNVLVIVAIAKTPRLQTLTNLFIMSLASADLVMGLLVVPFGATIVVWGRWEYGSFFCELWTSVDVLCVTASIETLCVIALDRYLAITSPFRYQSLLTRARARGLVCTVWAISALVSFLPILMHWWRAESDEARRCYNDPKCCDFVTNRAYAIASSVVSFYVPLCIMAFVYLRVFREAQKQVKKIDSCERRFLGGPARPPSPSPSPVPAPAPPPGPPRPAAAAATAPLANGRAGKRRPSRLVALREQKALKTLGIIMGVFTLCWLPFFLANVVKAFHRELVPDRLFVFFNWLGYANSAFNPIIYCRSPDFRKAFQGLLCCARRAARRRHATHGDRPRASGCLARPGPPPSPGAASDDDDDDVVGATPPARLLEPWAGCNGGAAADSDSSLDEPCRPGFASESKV
How it was run: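 Cell-free radioligand displacement on receptor from human neuroepithelioma cells; 2 h after dosing, filter-based scintillation counting. Primary screen in duplicate at 25 uM, actives retested in concentration series; loss of signal vs DMSO baseline.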

[5] = molecular target: human Adrenergic, Alpha 2c Receptor (Adra2C), ADRA2C (gene 152) (UniProt P18825); assay: NVS_GPCR_hAdra2C: NovaScreen (NVS) G Protein-Coupled Receptor Assay for human Adrenergic, Alpha 2c Receptor (Adra2C) (AID 2283259)
human Adrenergic, Alpha 2c Receptor (Adra2C), ADRA2C (gene 152), sequence (P18825 whole entry, looked up): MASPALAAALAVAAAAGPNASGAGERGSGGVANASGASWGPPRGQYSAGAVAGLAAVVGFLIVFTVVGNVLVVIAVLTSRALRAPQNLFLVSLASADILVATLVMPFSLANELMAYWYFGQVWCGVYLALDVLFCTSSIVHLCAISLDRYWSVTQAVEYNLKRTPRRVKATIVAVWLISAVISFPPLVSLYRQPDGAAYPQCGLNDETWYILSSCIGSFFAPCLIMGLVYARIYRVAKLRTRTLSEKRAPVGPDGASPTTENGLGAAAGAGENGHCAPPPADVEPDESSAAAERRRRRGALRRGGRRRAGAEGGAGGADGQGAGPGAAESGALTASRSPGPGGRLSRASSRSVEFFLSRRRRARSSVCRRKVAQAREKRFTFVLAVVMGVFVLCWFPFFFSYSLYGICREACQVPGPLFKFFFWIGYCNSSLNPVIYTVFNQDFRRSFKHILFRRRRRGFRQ
How it was run: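 Radioligand binding on Sf9-expressed receptor membranes, 1 h after chemical dosing, filter-based scintillation read-out. Loss of binding fitted positively versus DMSO; primary duplicate screen at 25 uM, actives retested in concentration series.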

[6] = molecular target: human Endothelin Receptor Type A (ETA), EDNRA (gene 1909) (UniProt P25101); assay: NVS_GPCR_hETA: NovaScreen (NVS) G Protein-Coupled Receptor Assay for human Endothelin Receptor Type A (ETA) (AID 2283265)
How it was run: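 Cell-free radioligand displacement using SH-SY5Y-derived protein, 3 h incubation, filter-based scintillation counting. Primary screen in duplicate at 25 uM; actives then run in concentration-response up to 50 uM; loss of binding fitted versus DMSO.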

[7] = molecular target: human Dopamine Receptor D2 (DRD2), DRD2 (gene 1813) (UniProt P14416); assay: NVS_GPCR_hDRD2s: NovaScreen (NVS) G Protein-Coupled Receptor Assay for human Dopamine Receptor D2 (DRD2) (AID 2283266)
human Dopamine Receptor D2 (DRD2), DRD2 (gene 1813), sequence (P14416 whole entry, looked up): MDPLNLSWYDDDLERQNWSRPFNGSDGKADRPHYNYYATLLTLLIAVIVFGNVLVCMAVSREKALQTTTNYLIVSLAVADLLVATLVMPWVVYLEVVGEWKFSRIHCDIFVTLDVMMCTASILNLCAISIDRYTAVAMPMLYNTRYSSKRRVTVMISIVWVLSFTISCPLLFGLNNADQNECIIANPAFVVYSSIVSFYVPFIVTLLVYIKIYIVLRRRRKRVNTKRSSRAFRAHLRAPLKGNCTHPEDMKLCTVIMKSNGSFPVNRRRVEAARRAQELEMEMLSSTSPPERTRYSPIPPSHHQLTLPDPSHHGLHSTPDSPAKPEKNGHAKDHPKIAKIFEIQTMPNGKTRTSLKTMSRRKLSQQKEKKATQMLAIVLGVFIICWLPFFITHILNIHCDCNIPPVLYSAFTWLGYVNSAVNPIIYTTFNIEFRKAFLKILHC
How it was run: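 Radioligand displacement used human DRD2 membranes extracted from CHO cells and was read by filter-based scintillation counting after 1.5 hours. Primary screening was in duplicate at 25 uM. Loss of signal versus DMSO was fitted, with concentration series in follow-up.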

[8] = molecular target: human Serotonin, 5-Hydroxytryptamine Receptor 6 (5HT6), HTR6 (gene 3362) (UniProt P50406); assay: NVS_GPCR_h5HT6: NovaScreen (NVS) G Protein-Coupled Receptor Assay for human Serotonin, 5-Hydroxytryptamine Receptor 6 (5HT6) (AID 2283253)
How it was run: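 Radioligand binding to 5HT6 in HEK293-derived membranes, cell-free, 1 h after dosing; bound ligand measured by filter-based scintillation counting. Primary screen in duplicate at 25 uM; actives retested in concentration series.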

[9] = molecular target: human Adrenergic, Alpha 2A Receptor (Adra2A), ADRA2A (gene 150) (UniProt P08913); assay: NVS_GPCR_hAdra2A: NovaScreen (NVS) G Protein-Coupled Receptor Assay for human Adrenergic, Alpha 2A Receptor (Adra2A) (AID 2283257)
human Adrenergic, Alpha 2A Receptor (Adra2A), ADRA2A (gene 150), sequence (P08913 whole entry, looked up): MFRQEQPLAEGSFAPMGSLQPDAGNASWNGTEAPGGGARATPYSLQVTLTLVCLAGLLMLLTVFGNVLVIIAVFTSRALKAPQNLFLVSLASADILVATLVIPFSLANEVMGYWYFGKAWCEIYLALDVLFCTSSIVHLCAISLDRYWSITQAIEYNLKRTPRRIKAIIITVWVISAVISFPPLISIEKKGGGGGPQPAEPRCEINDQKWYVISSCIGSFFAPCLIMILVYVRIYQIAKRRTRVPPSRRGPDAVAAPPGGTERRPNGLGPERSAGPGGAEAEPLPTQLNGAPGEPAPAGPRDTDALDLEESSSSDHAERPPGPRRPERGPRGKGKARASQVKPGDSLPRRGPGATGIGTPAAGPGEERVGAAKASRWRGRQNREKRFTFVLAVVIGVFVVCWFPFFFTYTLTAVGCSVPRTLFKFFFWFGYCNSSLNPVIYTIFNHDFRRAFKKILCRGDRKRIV
How it was run: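 Radioligand filter-binding was run on HT29-derived membranes, cell-free, read by scintillation counting 1 h after dosing. Primary screening was in duplicate at 25 uM, with concentration series in follow-up. Loss of signal versus DMSO indicates displacement.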

[10] = molecular target: guinea pig Opioid, Kappa 1 Receptor (OpiateK), OPRK1 (gene 100135587) (UniProt P41144); assay: NVS_GPCR_gOpiateK: NovaScreen (NVS) G Protein-Coupled Receptor Assay for guinea pig Opioid, Kappa 1 Receptor (OpiateK) (AID 2283252);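 also: radioligand displacement from kappa opioid receptor in guinea pig cerebellar membranes; active means reduced radioligand binding relative to DMSO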
How it was run: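 Signal is scintillation counts of filter-trapped radioligand bound to guinea pig cerebellar membrane receptor, measured 2 hours post-dosing. Activity is loss of binding versus DMSO, first at 25 uM in duplicate, then as concentration series for actives.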

[11] = molecular target: guinea pig Leukotriene D4 Receptor (LTD4), CYSLTR1 (gene 100135514) (UniProt Q2NNR5); assay: NVS_GPCR_gLTD4: NovaScreen (NVS) G Protein-Coupled Receptor Assay for guinea pig Leukotriene D4 Receptor (LTD4) (AID 2283248)
guinea pig Leukotriene D4 Receptor (LTD4), CYSLTR1 (gene 100135514), sequence (Q2NNR5 whole entry, looked up): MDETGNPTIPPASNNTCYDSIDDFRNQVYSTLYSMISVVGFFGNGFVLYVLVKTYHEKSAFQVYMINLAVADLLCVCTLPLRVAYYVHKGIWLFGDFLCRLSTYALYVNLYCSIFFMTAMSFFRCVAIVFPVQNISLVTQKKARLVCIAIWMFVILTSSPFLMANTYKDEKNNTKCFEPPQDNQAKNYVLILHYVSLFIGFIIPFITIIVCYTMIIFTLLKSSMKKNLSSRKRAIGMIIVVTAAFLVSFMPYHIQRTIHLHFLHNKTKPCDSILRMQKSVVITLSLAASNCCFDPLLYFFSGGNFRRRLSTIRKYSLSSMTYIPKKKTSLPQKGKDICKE
How it was run: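 Radioligand displacement on guinea pig lung membranes, 1 h incubation, filtration and scintillation counting; DMSO as negative control. Duplicate 25 uM primary screen, then singleton concentration-response up to 50 uM.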

[12] = molecular target: human Adenosine A1 Receptor (AdoRA1), ADORA1 (gene 134) (UniProt P30542); assay: NVS_GPCR_hAdoRA1: NovaScreen (NVS) G Protein-Coupled Receptor Assay for human Adenosine A1 Receptor (AdoRA1) (AID 2283254)
human Adenosine A1 Receptor (AdoRA1), ADORA1 (gene 134), sequence (P30542 whole entry, looked up): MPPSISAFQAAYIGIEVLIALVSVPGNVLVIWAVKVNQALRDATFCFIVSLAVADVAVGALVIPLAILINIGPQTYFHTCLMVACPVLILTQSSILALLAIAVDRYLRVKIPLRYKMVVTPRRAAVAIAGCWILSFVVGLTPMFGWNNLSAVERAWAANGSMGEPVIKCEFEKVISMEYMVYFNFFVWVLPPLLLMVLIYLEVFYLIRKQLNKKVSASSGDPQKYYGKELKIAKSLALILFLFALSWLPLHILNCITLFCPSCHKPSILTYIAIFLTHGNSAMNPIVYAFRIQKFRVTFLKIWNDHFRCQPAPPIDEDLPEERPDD
How it was run: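 Membranes from human cortical tissue were incubated with radioligand and test chemical for 1 hour, then filtered and counted. Activity was taken as signal loss relative to DMSO, screened at 25 uM in duplicate before concentration-response follow-up.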

[13] = molecular target: human Adenosine A2a Receptor (AdoRA2a), ADORA2A (gene 135) (UniProt P29274); assay: NVS_GPCR_hAdoRA2a: NovaScreen (NVS) G Protein-Coupled Receptor Assay for human Adenosine A2a Receptor (AdoRA2a) (AID 2283256)
human Adenosine A2a Receptor (AdoRA2a), ADORA2A (gene 135), sequence (P29274 whole entry, looked up): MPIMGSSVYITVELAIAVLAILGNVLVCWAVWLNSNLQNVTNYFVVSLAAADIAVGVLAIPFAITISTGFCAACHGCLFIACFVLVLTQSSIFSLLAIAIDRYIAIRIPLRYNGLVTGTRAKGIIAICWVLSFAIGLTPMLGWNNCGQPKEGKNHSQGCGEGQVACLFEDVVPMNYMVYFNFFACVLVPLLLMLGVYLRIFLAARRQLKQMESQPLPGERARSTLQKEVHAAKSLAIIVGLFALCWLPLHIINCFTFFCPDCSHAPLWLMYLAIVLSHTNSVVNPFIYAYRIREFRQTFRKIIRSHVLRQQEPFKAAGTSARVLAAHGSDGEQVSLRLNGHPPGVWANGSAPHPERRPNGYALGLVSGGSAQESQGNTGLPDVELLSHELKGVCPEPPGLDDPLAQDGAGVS
How it was run: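 Cell-free radioligand binding on membranes from HEK293 expressing the receptor; competitive displacement read 1.5 h after dosing by filter-based scintillation counting. Primary screen in duplicate at 25 uM; actives followed in concentration series, with DMSO as baseline.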

[14] = molecular target: Type-1 angiotensin II receptor (Homo sapiens) (UniProt P30556); assay: NVS_GPCR_hAT1: NovaScreen (NVS) G Protein-Coupled Receptor Assay for human Angiotensin II receptor type 1 (AT1) (AID 2283263)
Type-1 angiotensin II receptor (Homo sapiens), sequence (P30556 whole entry, looked up): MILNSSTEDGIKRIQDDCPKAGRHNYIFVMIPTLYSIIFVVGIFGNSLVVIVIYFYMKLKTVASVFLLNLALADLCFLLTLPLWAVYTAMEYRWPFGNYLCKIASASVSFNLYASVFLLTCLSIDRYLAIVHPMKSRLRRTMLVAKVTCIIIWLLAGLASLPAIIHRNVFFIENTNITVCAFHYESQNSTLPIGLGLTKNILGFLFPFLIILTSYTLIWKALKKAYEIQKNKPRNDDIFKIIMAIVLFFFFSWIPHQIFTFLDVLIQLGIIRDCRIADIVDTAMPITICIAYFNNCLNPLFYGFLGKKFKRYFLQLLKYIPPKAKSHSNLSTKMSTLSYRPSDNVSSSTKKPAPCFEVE
How it was run: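 Membranes from KAN-TS cells; radioligand competitive displacement, 3 h, filtration and scintillation counting. Single-point duplicate screen at 25 uM, then concentration-response up to 50 uM for hits; loss of signal fitted versus DMSO.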

[15] = molecular target: human Dopamine Receptor D4.4 (DRD4.4), DRD4 (gene 1815) (UniProt P21917); assay: NVS_GPCR_hDRD4.4: NovaScreen (NVS) G Protein-Coupled Receptor Assay for human Dopamine Receptor D4.4 (DRD4.4) (AID 2283264)
human Dopamine Receptor D4.4 (DRD4.4), DRD4 (gene 1815), sequence (P21917 whole entry, looked up): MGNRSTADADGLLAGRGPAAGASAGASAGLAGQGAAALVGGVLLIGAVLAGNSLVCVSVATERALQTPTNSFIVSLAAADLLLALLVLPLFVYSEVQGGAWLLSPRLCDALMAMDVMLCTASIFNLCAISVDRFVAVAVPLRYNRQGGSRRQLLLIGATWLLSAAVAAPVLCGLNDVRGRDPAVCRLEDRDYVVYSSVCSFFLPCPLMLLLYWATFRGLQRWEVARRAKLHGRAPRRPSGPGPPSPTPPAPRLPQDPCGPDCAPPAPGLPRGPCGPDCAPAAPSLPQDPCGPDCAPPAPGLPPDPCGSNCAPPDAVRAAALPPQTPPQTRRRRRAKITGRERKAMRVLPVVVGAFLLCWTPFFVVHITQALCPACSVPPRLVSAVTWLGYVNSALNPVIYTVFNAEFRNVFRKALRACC
How it was run: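 Radioligand displacement on human DRD4.4 from CHO-derived membranes, 1 hour incubation, bound counts read by filtration and scintillation. Primary screen in duplicate at 25 uM; actives followed up in concentration series.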

[16] = NVS_GPCR_bNPY_NonSelective: NovaScreen (NVS) G Protein-Coupled Receptor Assay for bovine Neuropeptide Y (NPY) Receptor, Non-selective Binding (AID 2283245)
How it was run: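 Bovine hippocampal membranes incubated 1 hour with radioligand and test chemical. Bound ligand measured by filter-based scintillation counting. Single-concentration screen at 25 uM in duplicate, then concentration-response up to 50 uM.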

[17] = tested on: guinea pig Leukotriene B4 Receptor (LTB4), gene 100379538; assay: NVS_GPCR_gLTB4: NovaScreen (NVS) G Protein-Coupled Receptor Assay for guinea pig Leukotriene B4 Receptor (LTB4) (AID 2283247)
How it was run: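 Radioligand displacement on guinea pig spleen membranes, filter-based scintillation counting 2 h after dosing. Primary duplicate single point at 25 uM; hits over threshold (e.g. 30% inhibition) run in concentration-response up to 50 uM, DMSO baseline.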

[18] = tested on: guinea pig Muscarinic, Peripheral (Mperiperal) Receptor, Non-selective Binding, gene 100379235; assay: NVS_GPCR_gMPeripheral_NonSelective: NovaScreen (NVS) G Protein-Coupled Receptor Assay for guinea pig Muscarinic, Peripheral (Mperiperal) Receptor, Non-selective Binding (AID 2283250)
How it was run: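 Guinea pig bladder membranes, radioligand binding read 1 h after dosing by filter scintillation counting; loss of signal vs DMSO. Primary duplicate screen at 25 uM, then concentration-response up to 50 uM.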

## Oc1cc(Cl)ccc1Oc1ccc(Cl)cc1Cl
[1]
  outcome: inactive
[2]
  AC50: 38.9 µM (active)
[3]
  outcome: inactive
[4]
  AC50: 37.5 µM (active)
[5]
  AC50: 6.8 µM (active)
[6]
  outcome: inactive
[7]
  outcome: inactive

## CC(C)(C)C(O)/C(=C\c1ccc(Cl)cc1Cl)n1cncn1 (configuration not stated)
[8]
  outcome: inactive

## CCC(C)(C)C(=O)OC1=C(c2ccc(Cl)cc2Cl)C(=O)OC12CCCCC2
[5]
  outcome: inactive

## OCCOc1ccccc1
[9]
  outcome: inactive

## CCCN(CCOc1c(Cl)cc(Cl)cc1Cl)C(=O)n1ccnc1
[2]
  AC50: 8.15 µM (active)
[10]
  outcome: inactive
[3]
  AC50: 13.3 µM (active)
[5]
  AC50: 4.96 µM (active)

## Oc1ccc(Cl)cc1Cc1ccccc1
[1]
  AC50: 13.6 µM (active)
[2]
  AC50: 17.3 µM (active) and 25.2 µM (active)
  outcome: inactive
[11]
  AC50: 6.93 µM (active)
  outcome: inactive
[12]
  AC50: 16.1 µM (active) [middle of 6 runs]
[3]
  AC50: 20.8 µM (active) [middle of 5 runs]
[13]
  AC50: 25.2 µM (active) and 15.1 µM (active)
[4]
  AC50: 33.3 µM (active) [middle of 5 runs]
[5]
  AC50: 25.2 µM (active) [middle of 6 runs]
[14]
  outcome: inactive
[15]
  AC50: 25.2 µM (active)
[7]
  AC50: 33.5 µM (active) [middle of 6 runs]

## CC[C@H](C)[C@H]1O[C@]2(C=C[C@@H]1C)C[C@@H]1C[C@@H](C/C=C(\C)[C@@H](O[C@H]3C[C@H](OC)[C@@H](O[C@H]4C[C@H](OC)[C@@H](O)[C@H](C)O4)[C@H](C)O3)[C@@H](C)/C=C/C=C3\CO[C@@H]4[C@H](O)C(C)=C[C@@H](C(=O)O1)[C@]34O)O2 (tested in a mixture with another compound)
[16]
  outcome: inactive
[11]
  AC50: 25 µM (active)
[3]
  AC50: 6.77 µM (active)
[4]
  AC50: 6.87 µM (active)
[5]
  AC50: 6.06 µM (active)
[14]
  AC50: 8.16 µM (active)

## CCOc1nc(NC)nc(NC(=O)NS(=O)(=O)c2ccccc2C(=O)OC)n1
[9]
  outcome: inactive

## O=C(O)C(F)(F)C(F)(F)C(F)(F)C(F)(F)C(F)(F)C(F)(F)C(F)(F)F
[17]
  AC50: 18.5 µM (active)
[11]
  outcome: inactive
[18]
  outcome: inactive
[13]
  AC50: 11 µM (active)
[5]
  outcome: inactive
[14]
  outcome: inactive
[7]
  outcome: inactive

## CCCN(CCC)c1c([N+](=O)[O-])cc(C(F)(F)F)cc1[N+](=O)[O-]
[9]
  outcome: inactive
